12-LOX inh: Primary qHTS assay for inhibitors of human arachidonate 12S-lipoxygenase (ALOX12): Round 2; Polyunsaturated fatty acid lipoxygenase ALOX12 (Homo sapiens), P18054; purified 12hLO, xylenol orange hydroperoxide absorbance; Potency, µM (top dose mostly 108 µM), for the others: at the highest dose activity change, negative = inhibition, actives largely listed as inhibitors; 580,000 compounds, 1.1% hits; AID 1671190, 2021
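Hydroperoxide product was detected by ferrous iron/xylenol orange as the 573 to 405 nm absorbance ratio. Arachidonic acid at 40 uM (final) was turned over for 30 min at room temperature by 150 nM human 12hLO, pH 7.0 Hepes buffer, after 15 min compound preincubation.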
DT40 TDP1 CPT: qHTS for Inhibitors of human tyrosyl-DNA phosphodiesterase 1 (TDP1): qHTS in cells in presence of CPT. chicken DT40 Tdp1-/-;hTDP1 cells + 20 nM CPT, ATP luminescence, 48 h. AID 686979, 2013. Potency, µM (highest dose often 46.2 µM), for the others: at the highest dose activity change, negative = growth inhibition, actives largely listed as inhibitors. 420,000 compounds, 12% hits; further: nearly all actives have a fitted effect of over 55% in size
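Chicken DT40 Tdp1-/- cells complemented with human TDP1, 400 cells/well, exposed to compounds plus 20 nM camptothecin for at least 48 h at 37 C; viability read as ATP content by CellTiter-Glo luminescence.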
ELG1 repair inh: qHTS screen for small molecules that inhibit ELG1-dependent DNA repair in human embryonic kidney (HEK293T) cells expressing luciferase-tagged ELG1; HEK293T ELG1-luciferase reporter, luminescence, 16 h; DNA damage induced by 5-fluorouridine; Potency, µM (top dose mostly 46.1 µM), for the others: at the top dose activity change, negative = inhibition, actives largely listed as inhibitors; 330,000 compounds, 2.3% hits; further: nearly all actives have a fitted effect of over 55% in size
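Reporter activity after DNA damage by 5-fluorouridine is monitored. Compound-treated cells incubate 16 hr at 37 °C, then ONE-Glo is added for 30 min before luminescence reading.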
DT40 TDP1 no CPT: qHTS for Inhibitors of human tyrosyl-DNA phosphodiesterase 1 (TDP1): qHTS in cells in absence of CPT. DT40 Tdp1-/- hTDP1 cells, no CPT, ATP luminescence, 48 h. Potency, µM (highest dose often 46.2 µM), inactives show top-dose activity change, negative = growth inhibition, actives largely listed as inhibitors. 420,000 compounds, 15% hits; further: nearly all actives have a fitted effect of over 55% in size
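DT40 Tdp1-/-;hTDP1 cells, no CPT (DMSO vehicle only), 400 cells/well; compounds pin-transferred; ≥48 hr, 37 °C; CellTiter-Glo 30 min RT dark, luminescence read.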
RORg inh: qHTS for inhibitors of ROR gamma transcriptional activity; Nuclear receptor ROR-gamma (Mus musculus), P51450; Drosophila S2 Gal4-RORgamma UAS-luciferase reporter, 20 h; Potency, µM (titrated, usually from 53.6 µM), inactives show top-dose activity change, negative = inhibition, hits mostly inhibitors; 310,000 compounds, 5.4% hits; further: nearly all actives have a fitted effect of over 60% in size
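A Gal4/UAS one-hybrid system in insect cells: metallothionein-promoter Gal4–ROR gamma fusion plus Photinus luciferase reporter. Copper sulfate 700 uM final, 20 hr ambient incubation, luminescent detection after 10 min with reagent.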
VP16 counter: VP16 counterscreen qHTS for inhibitors of ROR gamma transcriptional activity; Drosophila S2 Gal4-VP16 UAS-luciferase, luminescence, 20 h; Potency, µM (top dose mostly 53.6 µM), for the others: at the top dose activity, negative = inhibition, usual class: inhibitors; 310,000 compounds, 3.5% hits; AID 2546, 2010;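 further: Gal4-VP16 expression switched on by copper sulfate through the metallothionein promoter; nearly all actives have a fitted effect of over 50% in size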
* = called active by the depositor. An excerpt weighted towards active compounds, which were near 15% of everything screened. The call rests on the fitted dose curve; in most records, active means well fitted curve in the direction sought with a large enough effect; inconclusive means small, poorly fitted or top-dose-only effect, or another doubt; inactive means no such curve, though single readings can be large; an effect the other way counts as inactive or inconclusive. On the % scale 0 is the no-effect control and ±100 the full control effect; potency means the concentration at half of the fitted maximal effect.

What do the screens show for `CCC(O)CNC(=O)NC(=C(Cl)Cl)c1ccc(C)c(F)c1` (centres undefined)?
12-LOX inh: -0.2%; DT40 TDP1 CPT: inconclusive; ELG1 repair inh: inconclusive; DT40 TDP1 no CPT: 10.3µM*; RORg inh: -42.7%; VP16 counter: inconclusive

Results for COCCn1c(C)cnc1CCNC(=O)NCc1ccc(C)cc1 ?
12-LOX inh: 19.1%

What do the screens show for `CCCOc1ccc(C(=O)NC(=S)NCc2cccnc2)cc1`?
12-LOX inh: -26.9%; DT40 TDP1 CPT: inconclusive; ELG1 repair inh: -3.6%; DT40 TDP1 no CPT: inconclusive; RORg inh: inconclusive; VP16 counter: 12.6µM*

What do the screens show for `CCc1noc(-c2cn(C3CCN(C(=O)c4ccc(Cl)s4)C3)nn2)n1` (centres undefined)?
12-LOX inh: -5.1%

What do the screens show for `CCc1cc(-c2oncc2-c2ccc(OC)cc2)c(O)cc1OC`?
RORg inh: inconclusive; VP16 counter: 14.1µM*

What do the screens show for `Cc1ccc(-c2cc(C(F)F)n3ncc(C(=O)N4CCN5CCCC5C4)c3n2)cc1` (centres undefined)?
12-LOX inh: 3.8%; DT40 TDP1 CPT: 14.6µM*; ELG1 repair inh: inconclusive; DT40 TDP1 no CPT: inconclusive; RORg inh: 7.3%; VP16 counter: 1.8%

What do the screens show for `CCNC(=O)c1c(NC(=O)c2nc(S(=O)(=O)CC)ncc2Cl)sc2c1CCCC2`?
12-LOX inh: -0.5%; DT40 TDP1 CPT: -112.4%; DT40 TDP1 no CPT: 0.731µM*

How did Cc1ccc(NC(=O)CCc2ccco2)c(Br)c1 do in these assays?
12-LOX inh: -20.0%

How did C=CCSc1ccccc1NC(=O)c1sccc1C do in these assays?
12-LOX inh: -0.9%

How did O=C(O)C1OC(Oc2c(-c3ccc(O)c(O)c3)oc3cc(O)cc(O)c3c2=O)C(O)C(O)C1O (centres undefined) do in these assays?
DT40 TDP1 CPT: inconclusive; ELG1 repair inh: 10.5%; DT40 TDP1 no CPT: 13µM*; RORg inh: 2.3%; VP16 counter: 4.3%

How did Cc1ccn2cc(CSc3ccccc3N)nc2c1 do in these assays?
12-LOX inh: 1.4%; DT40 TDP1 CPT: -12.4%; ELG1 repair inh: inconclusive; DT40 TDP1 no CPT: inconclusive; RORg inh: 12.6µM*; VP16 counter: -6.8%

How did C/C(=N\NC(=O)CCCCCNC(=O)c1ccccc1)c1ccccc1O do in these assays?
12-LOX inh: 3.2%; DT40 TDP1 CPT: -14.8%; ELG1 repair inh: -6.4%; DT40 TDP1 no CPT: -28.1%; RORg inh: 5.01µM*; VP16 counter: 10µM*

How did CCCCN(Cc1ccccc1)S(=O)(=O)c1cc(Br)cc2c1N(C(C)=O)C(C)C2 (centres undefined) do in these assays?
12-LOX inh: 19.2%; DT40 TDP1 CPT: 16.4µM*; ELG1 repair inh: inconclusive; DT40 TDP1 no CPT: 13µM*; RORg inh: inconclusive; VP16 counter: inconclusive

Compound activity (PubChem BioAssay)
